This is an account of results in PMC7862700, “An all-to-all approach to the identification of sequence-specific readers for epigenetic DNA modifications on cytosine”.

Common to all, as to test: DAPPL (digital affinity profiling via proximity ligation, sequencing); 10 mM Tris-HCl pH 7.5, 50 mM NaCl, 1 mM DTT, 4% glycerol, room temperature, 30 min; GST-TFs on glutathione beads, 16-mer random dsDNA library, 0.1% formaldehyde crosslink after washing; high values mean tight binding
Holding throughout (details): protein: recombinant; tags: N-terminal GST; dsDNA, one strand shown

The target of one test is T1, FLI1 (Homo sapiens, UniProt Q01543 1-452).
T1 sequence: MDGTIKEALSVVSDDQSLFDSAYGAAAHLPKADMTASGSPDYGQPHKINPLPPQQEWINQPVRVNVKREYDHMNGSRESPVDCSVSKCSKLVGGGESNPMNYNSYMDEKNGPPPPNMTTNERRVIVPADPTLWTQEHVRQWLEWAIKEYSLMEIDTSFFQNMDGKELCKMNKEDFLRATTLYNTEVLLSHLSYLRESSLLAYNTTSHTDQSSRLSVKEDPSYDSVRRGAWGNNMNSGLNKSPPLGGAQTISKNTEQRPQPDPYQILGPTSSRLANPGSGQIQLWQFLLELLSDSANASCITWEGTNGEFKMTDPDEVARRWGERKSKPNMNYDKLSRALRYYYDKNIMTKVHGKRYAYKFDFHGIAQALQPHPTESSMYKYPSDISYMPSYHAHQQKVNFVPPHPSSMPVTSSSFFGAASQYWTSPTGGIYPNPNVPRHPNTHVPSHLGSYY
The method, boiled down: (§1)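 Binding signal is defined as a hexamer's read frequency for one factor over its frequency for the tag-only sample. To obtain reads, GST-fused human transcription factors were expressed in yeast, captured on glutathione beads, barcoded with DNA and pooled with that sample. Pools met 200 nmole of a 16-mer random double-stranded DNA library in Tris/NaCl/DTT/glycerol buffer for 30 min at room temperature before washing, 0.1% formaldehyde crosslinking, proximity ligation (BsaI/T4 ligase, 1 h, 37 °C), PCR and Illumina NextSeq500 sequencing.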

In a further test the target is T2, ELK1 (Homo sapiens, UniProt P19419 1-428).
T2 sequence: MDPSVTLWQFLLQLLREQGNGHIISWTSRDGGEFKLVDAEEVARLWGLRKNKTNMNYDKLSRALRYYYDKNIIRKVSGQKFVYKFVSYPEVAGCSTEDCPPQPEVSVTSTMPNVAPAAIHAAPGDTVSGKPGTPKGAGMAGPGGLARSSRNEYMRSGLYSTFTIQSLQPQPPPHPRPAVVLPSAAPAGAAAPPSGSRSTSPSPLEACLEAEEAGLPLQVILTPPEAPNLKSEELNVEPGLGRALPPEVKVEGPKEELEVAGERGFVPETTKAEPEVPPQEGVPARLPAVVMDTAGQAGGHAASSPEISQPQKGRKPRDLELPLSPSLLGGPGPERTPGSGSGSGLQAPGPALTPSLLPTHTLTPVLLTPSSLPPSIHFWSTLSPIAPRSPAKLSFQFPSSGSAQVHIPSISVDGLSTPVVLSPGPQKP
The method, boiled down:
as §1

For the next test, the target named is T3, GABPA (Homo sapiens, UniProt Q06546 1-454).
T3 sequence: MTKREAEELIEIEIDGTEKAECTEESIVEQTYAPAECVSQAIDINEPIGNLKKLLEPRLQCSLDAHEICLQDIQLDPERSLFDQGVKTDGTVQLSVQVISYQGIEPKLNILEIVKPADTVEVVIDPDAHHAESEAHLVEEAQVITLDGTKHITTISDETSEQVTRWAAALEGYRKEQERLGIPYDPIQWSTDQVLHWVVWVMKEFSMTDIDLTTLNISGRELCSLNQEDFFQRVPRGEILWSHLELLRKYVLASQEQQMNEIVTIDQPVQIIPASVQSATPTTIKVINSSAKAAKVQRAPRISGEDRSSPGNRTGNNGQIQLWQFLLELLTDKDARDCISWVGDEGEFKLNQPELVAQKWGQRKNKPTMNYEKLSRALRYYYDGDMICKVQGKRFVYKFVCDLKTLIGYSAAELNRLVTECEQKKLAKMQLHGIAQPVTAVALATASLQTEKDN
The method, boiled down:
as §1

The next test has as its target T4, ERG (Homo sapiens, UniProt P11308 1-479).
T4 sequence: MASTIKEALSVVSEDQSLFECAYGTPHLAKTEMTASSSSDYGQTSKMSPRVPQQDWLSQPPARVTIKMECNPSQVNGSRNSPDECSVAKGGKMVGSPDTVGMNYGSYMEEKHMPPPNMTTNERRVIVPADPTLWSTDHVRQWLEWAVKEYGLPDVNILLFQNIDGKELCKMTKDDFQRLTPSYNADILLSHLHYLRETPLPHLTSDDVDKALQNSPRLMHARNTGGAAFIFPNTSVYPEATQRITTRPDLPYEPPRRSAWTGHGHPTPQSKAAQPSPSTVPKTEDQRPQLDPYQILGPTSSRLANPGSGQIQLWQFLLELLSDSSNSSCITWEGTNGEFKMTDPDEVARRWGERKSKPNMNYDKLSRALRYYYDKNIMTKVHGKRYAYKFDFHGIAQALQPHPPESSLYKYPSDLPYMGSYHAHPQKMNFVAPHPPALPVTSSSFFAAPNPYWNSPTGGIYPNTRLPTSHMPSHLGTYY
A digest of the protocol:
as §1

Another test has as its target ELF1 (Homo sapiens, UniProt P32519 1-619). The method, boiled down: as §1
The target in another test is T5, EHF (Homo sapiens, UniProt Q9NZC4 1-300).
T5 sequence: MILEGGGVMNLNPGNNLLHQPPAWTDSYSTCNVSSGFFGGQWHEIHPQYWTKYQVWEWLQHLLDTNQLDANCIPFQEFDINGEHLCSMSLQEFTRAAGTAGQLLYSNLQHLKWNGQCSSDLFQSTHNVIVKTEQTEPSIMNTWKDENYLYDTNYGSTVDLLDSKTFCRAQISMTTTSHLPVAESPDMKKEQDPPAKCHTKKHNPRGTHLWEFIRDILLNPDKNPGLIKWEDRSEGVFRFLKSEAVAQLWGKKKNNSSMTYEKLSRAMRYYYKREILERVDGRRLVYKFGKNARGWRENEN
The method, boiled down:
as §1

The target in the next test is SPI1 (Homo sapiens, UniProt P17947 1-270). A digest of the protocol: as §1
For a further test, the target named is SPIB (Homo sapiens, UniProt Q01892 1-262). A digest of the protocol: as §1
The target of a further test is T6, ELK3 (Homo sapiens, UniProt P41970 1-407).
T6 sequence: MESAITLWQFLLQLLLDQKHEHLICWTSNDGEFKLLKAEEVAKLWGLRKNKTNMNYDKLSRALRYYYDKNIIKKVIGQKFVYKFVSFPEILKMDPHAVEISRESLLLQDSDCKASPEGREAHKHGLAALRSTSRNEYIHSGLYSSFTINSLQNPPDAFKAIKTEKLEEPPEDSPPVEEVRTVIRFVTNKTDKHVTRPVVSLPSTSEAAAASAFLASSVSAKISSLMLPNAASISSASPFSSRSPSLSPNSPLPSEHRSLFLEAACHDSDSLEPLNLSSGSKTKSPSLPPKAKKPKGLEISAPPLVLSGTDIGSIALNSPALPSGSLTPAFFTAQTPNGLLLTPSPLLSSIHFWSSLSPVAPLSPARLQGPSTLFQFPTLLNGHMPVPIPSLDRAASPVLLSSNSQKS
The method, boiled down:
as §1

In another test the target is T7, FEV (Homo sapiens, UniProt Q99581 1-238).
T7 sequence: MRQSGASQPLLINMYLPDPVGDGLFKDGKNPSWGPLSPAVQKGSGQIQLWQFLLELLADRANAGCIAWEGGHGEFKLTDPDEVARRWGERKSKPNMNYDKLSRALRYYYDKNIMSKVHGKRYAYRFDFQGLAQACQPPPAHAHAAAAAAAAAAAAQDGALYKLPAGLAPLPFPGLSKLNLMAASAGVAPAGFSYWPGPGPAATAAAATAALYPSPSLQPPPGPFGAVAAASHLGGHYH
The method, boiled down:
as §1

In another test the target is ETV5 (Homo sapiens, UniProt P41161 1-510). A digest of the protocol: as §1
For another test, the target named is T8, SPIC (Homo sapiens, UniProt Q8N5J4 1-248).
T8 sequence: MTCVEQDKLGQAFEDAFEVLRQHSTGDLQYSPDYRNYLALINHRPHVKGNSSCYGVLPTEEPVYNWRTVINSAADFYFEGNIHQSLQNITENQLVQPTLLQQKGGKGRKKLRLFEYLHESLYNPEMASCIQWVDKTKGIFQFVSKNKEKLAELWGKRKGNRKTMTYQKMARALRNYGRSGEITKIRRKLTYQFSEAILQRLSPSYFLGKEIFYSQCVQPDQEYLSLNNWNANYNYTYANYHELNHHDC
The method, boiled down: as §1

Another test has as its target ELF4 (Homo sapiens, UniProt Q99607 1-663). A digest of the protocol:
as §1

The target of another test is T9, ELK4 (Homo sapiens, UniProt P28324-2 1-405).
T9 sequence: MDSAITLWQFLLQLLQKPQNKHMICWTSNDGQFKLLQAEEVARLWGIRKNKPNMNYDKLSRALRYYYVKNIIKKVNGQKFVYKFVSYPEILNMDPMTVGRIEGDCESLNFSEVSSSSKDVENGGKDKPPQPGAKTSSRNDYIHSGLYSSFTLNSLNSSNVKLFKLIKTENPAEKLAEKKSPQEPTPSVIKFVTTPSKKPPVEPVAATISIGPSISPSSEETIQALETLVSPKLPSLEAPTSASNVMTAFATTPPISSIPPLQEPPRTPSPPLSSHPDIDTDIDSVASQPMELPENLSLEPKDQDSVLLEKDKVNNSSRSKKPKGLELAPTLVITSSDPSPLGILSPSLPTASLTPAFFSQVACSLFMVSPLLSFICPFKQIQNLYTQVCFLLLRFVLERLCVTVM
The method, boiled down:
as §1

In the next test the target is T10, ETV2 (Homo sapiens, UniProt O00321 1-342).
T10 sequence: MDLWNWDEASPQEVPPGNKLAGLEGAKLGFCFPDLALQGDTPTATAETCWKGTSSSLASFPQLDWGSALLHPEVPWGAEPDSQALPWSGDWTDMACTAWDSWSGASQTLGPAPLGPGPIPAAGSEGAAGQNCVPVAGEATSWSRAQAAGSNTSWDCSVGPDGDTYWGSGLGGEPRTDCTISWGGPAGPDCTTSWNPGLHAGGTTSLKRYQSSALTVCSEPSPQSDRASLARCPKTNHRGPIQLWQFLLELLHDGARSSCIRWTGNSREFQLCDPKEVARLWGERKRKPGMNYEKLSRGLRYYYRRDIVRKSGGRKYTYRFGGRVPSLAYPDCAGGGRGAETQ
The method, boiled down: as §1

In another test the target is T11, ELF3 (Homo sapiens, UniProt P78545 1-371).
T11 sequence: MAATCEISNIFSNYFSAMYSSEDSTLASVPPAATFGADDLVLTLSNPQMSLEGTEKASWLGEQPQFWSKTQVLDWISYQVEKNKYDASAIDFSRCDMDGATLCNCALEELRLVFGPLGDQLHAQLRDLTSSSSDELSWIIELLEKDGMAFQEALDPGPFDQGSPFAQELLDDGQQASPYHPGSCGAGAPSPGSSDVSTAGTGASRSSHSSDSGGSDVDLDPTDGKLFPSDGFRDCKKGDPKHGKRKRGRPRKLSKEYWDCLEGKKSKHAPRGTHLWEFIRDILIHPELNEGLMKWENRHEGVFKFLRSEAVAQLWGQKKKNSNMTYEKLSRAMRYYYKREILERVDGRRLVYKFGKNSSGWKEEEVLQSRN
A digest of the protocol: as §1

For a further test, the target named is ETV1 (Homo sapiens, UniProt P50549 1-477). The method, boiled down: as §1
Chain of ETV1 (P50549 whole entry): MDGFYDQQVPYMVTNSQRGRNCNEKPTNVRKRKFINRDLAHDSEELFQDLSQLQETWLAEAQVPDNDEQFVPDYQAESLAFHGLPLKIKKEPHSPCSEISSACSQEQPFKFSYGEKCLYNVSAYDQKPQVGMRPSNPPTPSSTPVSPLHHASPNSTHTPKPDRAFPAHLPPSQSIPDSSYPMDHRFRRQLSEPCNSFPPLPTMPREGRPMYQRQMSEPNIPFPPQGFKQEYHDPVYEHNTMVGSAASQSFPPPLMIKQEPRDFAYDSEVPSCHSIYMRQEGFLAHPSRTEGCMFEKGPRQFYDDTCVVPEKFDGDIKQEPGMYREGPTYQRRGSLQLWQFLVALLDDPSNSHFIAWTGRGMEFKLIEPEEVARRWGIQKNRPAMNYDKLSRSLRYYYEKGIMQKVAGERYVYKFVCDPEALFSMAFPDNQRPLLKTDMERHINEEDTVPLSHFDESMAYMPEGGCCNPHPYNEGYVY

Chain of SPIB (Q01892 whole entry): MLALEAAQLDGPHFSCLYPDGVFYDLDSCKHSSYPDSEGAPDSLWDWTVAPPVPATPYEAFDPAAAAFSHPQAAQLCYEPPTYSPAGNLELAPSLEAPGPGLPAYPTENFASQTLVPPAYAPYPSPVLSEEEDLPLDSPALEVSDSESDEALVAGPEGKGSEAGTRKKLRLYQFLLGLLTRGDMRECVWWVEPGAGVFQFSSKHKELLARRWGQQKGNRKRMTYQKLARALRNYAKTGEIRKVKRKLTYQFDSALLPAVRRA
Chain of ELF1 (P32519 whole entry): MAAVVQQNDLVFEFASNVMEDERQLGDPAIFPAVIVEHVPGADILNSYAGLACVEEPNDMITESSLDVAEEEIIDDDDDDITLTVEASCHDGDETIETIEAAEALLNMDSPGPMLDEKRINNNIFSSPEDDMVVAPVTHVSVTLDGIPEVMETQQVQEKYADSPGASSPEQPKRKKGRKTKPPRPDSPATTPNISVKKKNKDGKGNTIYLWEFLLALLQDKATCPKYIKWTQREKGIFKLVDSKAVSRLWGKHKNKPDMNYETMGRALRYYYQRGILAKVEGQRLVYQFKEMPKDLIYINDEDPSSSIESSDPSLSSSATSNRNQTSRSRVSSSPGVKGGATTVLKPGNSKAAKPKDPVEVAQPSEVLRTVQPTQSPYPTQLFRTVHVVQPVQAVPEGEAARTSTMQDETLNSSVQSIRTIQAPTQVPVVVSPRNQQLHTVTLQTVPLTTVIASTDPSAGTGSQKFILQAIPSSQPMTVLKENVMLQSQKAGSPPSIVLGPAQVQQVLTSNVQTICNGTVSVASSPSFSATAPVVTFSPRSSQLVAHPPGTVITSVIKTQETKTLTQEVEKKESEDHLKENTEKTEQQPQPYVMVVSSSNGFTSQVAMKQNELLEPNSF
Chain of ETV5 (P41161 whole entry): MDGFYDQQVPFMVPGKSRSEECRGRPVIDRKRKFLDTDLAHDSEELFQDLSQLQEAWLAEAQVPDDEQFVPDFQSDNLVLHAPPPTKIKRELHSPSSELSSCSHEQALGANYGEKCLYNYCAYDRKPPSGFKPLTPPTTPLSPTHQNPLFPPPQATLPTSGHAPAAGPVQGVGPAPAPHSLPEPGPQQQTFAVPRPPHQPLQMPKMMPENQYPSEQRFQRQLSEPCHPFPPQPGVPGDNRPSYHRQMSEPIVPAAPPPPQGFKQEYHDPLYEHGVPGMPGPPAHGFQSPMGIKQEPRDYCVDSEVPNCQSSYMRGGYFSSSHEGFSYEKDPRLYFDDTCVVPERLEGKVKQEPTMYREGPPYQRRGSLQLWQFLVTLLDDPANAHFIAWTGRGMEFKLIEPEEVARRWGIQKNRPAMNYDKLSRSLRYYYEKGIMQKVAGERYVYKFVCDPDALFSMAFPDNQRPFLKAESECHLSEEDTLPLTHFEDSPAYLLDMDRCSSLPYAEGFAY
Chain of ELF4 (Q99607 whole entry): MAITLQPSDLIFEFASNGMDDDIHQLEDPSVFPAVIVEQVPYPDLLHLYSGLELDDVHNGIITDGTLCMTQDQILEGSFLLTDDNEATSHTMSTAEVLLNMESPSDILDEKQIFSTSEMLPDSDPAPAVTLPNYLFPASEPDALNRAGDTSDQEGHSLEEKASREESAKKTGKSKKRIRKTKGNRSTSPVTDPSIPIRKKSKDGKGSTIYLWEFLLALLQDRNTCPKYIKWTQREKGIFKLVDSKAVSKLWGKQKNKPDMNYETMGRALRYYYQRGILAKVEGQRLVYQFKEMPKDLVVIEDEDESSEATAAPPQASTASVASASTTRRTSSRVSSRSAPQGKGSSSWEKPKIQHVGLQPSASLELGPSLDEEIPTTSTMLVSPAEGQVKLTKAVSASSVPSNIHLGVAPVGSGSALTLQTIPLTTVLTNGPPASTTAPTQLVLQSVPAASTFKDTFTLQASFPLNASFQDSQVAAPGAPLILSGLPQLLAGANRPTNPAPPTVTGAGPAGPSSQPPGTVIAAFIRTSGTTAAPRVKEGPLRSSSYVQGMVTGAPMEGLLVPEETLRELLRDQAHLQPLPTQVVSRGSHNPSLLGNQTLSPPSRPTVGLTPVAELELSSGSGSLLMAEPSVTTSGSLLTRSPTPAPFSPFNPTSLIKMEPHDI

With ATATGT, the binding signal in the test with FLI1 is 1.09 fold enrichment (6-mer frequency, TF over GST control); with ELK1, 1.08 fold enrichment (6-mer frequency, TF over GST control); with GABPA it was 1.16 fold enrichment (6-mer frequency, TF over GST control); with ERG it was 1.1 fold enrichment (6-mer frequency, TF over GST control); with ELF1 it was 1.2 fold enrichment (6-mer frequency, TF over GST control); with EHF, 1.13 fold enrichment (6-mer frequency, TF over GST control). Also, the binding signal was 1.09 fold enrichment (6-mer frequency, TF over GST control) in the test with SPI1; 1.18 fold enrichment (6-mer frequency, TF over GST control) in the test with SPIB; 1.14 fold enrichment (6-mer frequency, TF over GST control) in the test with ELK3; 1.11 fold enrichment (6-mer frequency, TF over GST control) with FEV; 1.1 fold enrichment (6-mer frequency, TF over GST control) with ETV5; 1.18 fold enrichment (6-mer frequency, TF over GST control) in the test with SPIC. The binding signal with ELF4 was 1.14 fold enrichment (6-mer frequency, TF over GST control); with ELK4 it was 1.21 fold enrichment (6-mer frequency, TF over GST control); with ETV2, 1.04 fold enrichment (6-mer frequency, TF over GST control); in the test with ELF3, 1.14 fold enrichment (6-mer frequency, TF over GST control); with ETV1 it was 1.12 fold enrichment (6-mer frequency, TF over GST control).
Consider AAGTGC, for which the binding signal with FLI1 is 1.32 fold enrichment (6-mer frequency, TF over GST control); with ELK1, 1.33 fold enrichment (6-mer frequency, TF over GST control); with GABPA it was 1.13 fold enrichment (6-mer frequency, TF over GST control); with ERG, 1.32 fold enrichment (6-mer frequency, TF over GST control); with ELF1 it was 1.28 fold enrichment (6-mer frequency, TF over GST control); with EHF, 1.34 fold enrichment (6-mer frequency, TF over GST control). In addition, the binding signal in the test with SPI1 is 1.67 fold enrichment (6-mer frequency, TF over GST control); with SPIB, 1.34 fold enrichment (6-mer frequency, TF over GST control); with ELK3, 1.39 fold enrichment (6-mer frequency, TF over GST control); with FEV, 1.32 fold enrichment (6-mer frequency, TF over GST control); with ETV5, 1.33 fold enrichment (6-mer frequency, TF over GST control); in the test with SPIC, 1.5 fold enrichment (6-mer frequency, TF over GST control). For the same sequence, the binding signal with ELF4 is 1.29 fold enrichment (6-mer frequency, TF over GST control); with ELK4, 1.21 fold enrichment (6-mer frequency, TF over GST control); with ETV2, 1.35 fold enrichment (6-mer frequency, TF over GST control); with ELF3, 1.33 fold enrichment (6-mer frequency, TF over GST control); in the test with ETV1 it was 1.25 fold enrichment (6-mer frequency, TF over GST control).
